Experimental findings from PubChem BioAssay (NCATS) are described below.

Several values for one entry are separate records, joined by “and”; a condition that tells them apart may be missing. Identical values can stand only once. Inconclusive results are not listed. Activity calls are given as the source filed them. Unless noted, the call rests on the fitted dose curve; in most records, active means well fitted curve in the direction sought with a large enough effect; inconclusive means small, poorly fitted or top-dose-only effect, or another doubt; inactive means no such curve, though single readings can be large; an effect the other way counts as inactive or inconclusive.

Assay [1] in a line: A High-Content qHTS Against Drug Library for the Identification of Small Molecules that Inhibit DYT1 Early Onset Primary Dystonia-Associated Cell Pathology (AID 1645839; calls by dose curve). The gist of the method: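 Flp-In T-REx 293 cells with tetracycline-inducible EGFP-delE hTOR1A (WT EGFP-hTOR1A as reference), 800 cells/well; compound added with tetracycline, 48 h at 37 C. Fixed, permeabilized cells imaged; %pathology (punctate TorsinA) primary, cell count counterscreen.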
A general note: qHTS replaces the single test concentration by a dilution series.

The target of assay [2] is Cytochrome P450 2D6 (Homo sapiens) (UniProt P10635). Description: Cytochrome P450 family 2 subfamily D member 6 (CYP2D6) small molecule antagonists: luciferase biochemical (cell-free) qHTS assay (AID 1645840; active means well fitted curve in the direction sought with a large enough effect in the repeat runs; an effect the other way counts as inactive or inconclusive; further: potency means the concentration at half of the fitted maximal effect; nearly all actives have a fitted effect of over 55% in size). The gist of the method: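 P450-Glo luminescent screen: recombinant CYP2D6 enzyme–proluciferin substrate mix preincubated with compound 10 min at room temperature, then NADPH regeneration added for 1 h at room temperature. Detection reagent added for 20 min; luciferin light read as relative luminescence units.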
Cytochrome P450 2D6 (Homo sapiens), sequence (P10635 whole entry, looked up): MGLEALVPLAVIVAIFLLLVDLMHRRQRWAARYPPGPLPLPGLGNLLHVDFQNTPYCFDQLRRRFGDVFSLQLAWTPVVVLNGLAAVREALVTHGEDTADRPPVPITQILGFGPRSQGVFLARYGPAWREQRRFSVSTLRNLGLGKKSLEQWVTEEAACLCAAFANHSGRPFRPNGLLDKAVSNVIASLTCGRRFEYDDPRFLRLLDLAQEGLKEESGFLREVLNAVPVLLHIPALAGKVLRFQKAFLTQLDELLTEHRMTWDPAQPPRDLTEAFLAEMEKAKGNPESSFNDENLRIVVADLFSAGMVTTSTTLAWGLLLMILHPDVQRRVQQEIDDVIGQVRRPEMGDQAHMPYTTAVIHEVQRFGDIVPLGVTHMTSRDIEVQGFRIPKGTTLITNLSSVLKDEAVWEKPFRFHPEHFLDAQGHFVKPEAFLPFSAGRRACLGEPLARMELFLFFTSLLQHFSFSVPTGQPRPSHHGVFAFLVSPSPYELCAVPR

Assay [3] concerns the target Cytochrome P450 2C9 (Homo sapiens) (UniProt P11712). In words: Cytochrome P450 family 2 subfamily C member 9 (CYP2C9) small molecule antagonists: luciferase biochemical (cell-free) qHTS assay (AID 1645842; active means well fitted curve in the direction sought with a large enough effect in the repeat runs; an effect the other way counts as inactive or inconclusive; further: nearly all actives have a fitted effect of over 55% in size; further: potency means the concentration at half of the fitted maximal effect; on activity change, negative = inhibition: on the % scale 0 is the no-effect control and ±100 the full control effect). The gist of the method: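 Luminescence, after 20 min with luciferin detection reagent, reflected CYP2C9 turnover during a 1 h NADPH-driven reaction at 37C. Enzyme-substrate mix contained 0.4% bovine serum albumin and was preincubated with compound 10 min at room temperature.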

Assay [4] can be described thus: Primary qHTS for small molecule stabilizers of the endoplasmic reticulum resident proteome: Secreted ER Calcium Modulated Protein (SERCaMP) assay (AID 1508630). Further: on the % scale 0 is the no-effect control and ±100 the full control effect. The gist of the method: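 GLuc-SERCaMP-expressing SH-SY5Y cells, pretreated 16 h with compound, are challenged with thapsigargin to empty ER calcium stores; after 4 h, coelenterazine is added directly to the medium and luminescence is imaged.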

Assay [5] is described as follows: Primary qHTS for inhibitors of nuclear receptor binding SET domain protein 2 (NSD2) in an isogenic RCH-ACV NSD2 p.E1099K mutant (9B) (AID 1645876). Further: nearly all actives have a fitted effect of over 70% in size. Further: potency means the concentration at half of the fitted maximal effect.
The nature of assay [6]: Primary qHTS for inhibitors of nuclear receptor binding SET domain protein 2 (NSD2) in an RCH-ACV wild type WT cells (2C) (AID 1645877). Further: nearly all actives have a fitted effect of over 70% in size. Further: potency means the concentration at half of the fitted maximal effect.
Assay [7] in a line: Confirmatory qHTS to identify inhibitors of SARS-CoV-2 cell entry (AID 1645844; calls by dose curve; further: potency means the concentration at half of the fitted maximal effect; nearly all actives have a fitted effect of over 45% in size). The gist of the method:
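HEK293-ACE2 cells were pretreated 1 h with compound, then infected with MLV-based pseudoparticles bearing C-terminally truncated Wuhan-Hu-1 spike for 48 h at 37C; luciferase luminescence normalized to spike PP and bald PP wells.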

Assay [8] can be described thus: Cytotoxicity counterscreen for inhibitors of SARS-CoV-2 cell entry (AID 1645845; calls by dose curve; further: nearly all actives have a fitted effect of over 50% in size). The method, boiled down: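 HEK293-ACE2 cells (Expi293F stably expressing human ACE2) seeded overnight, then compound for 1 h plus 48 h at 37C. Viability as ATP content by luminescence; normalized to wells with cells and media-only wells.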
Background: A counterscreen serves to expose hits that act by an unwanted route or on another target.

Assay [9] in a line: Primary qHTS to identify inhibitors of SARS-CoV-2 cell entry (AID 1645846; calls by dose curve; further: nearly all actives have a fitted effect of over 45% in size). The settings on record: activity change, negative = inhibition: at 57.1 µM (top of the series) unless noted. The method, boiled down: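 Inhibition of spike-mediated entry was scored in human ACE2-transfected Expi293F cells. Particles were MLV-pseudotyped with Wuhan-Hu-1 S carrying a 19-aa C-terminal deletion; signal was luciferase after two days, scaled between spike PP and fusion-protein-free PP.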

For assay [10], the target named is Rap guanine nucleotide exchange factor 3 (Homo sapiens) (UniProt O95398). In words: Confirmatory qHTS for agonist of cAMP-regulated guanine nucleotide exchange factor 3 (EPAC1) (AID 1645881).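 Further: EPAC1 catalysed release of BODIPY-GDP from Rap1B seen as fluorescence loss; 100% = effect of cAMP agonist control; nearly all actives have a fitted effect of over 75% in size.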
Rap guanine nucleotide exchange factor 3 (Homo sapiens), sequence (O95398 whole entry, looked up): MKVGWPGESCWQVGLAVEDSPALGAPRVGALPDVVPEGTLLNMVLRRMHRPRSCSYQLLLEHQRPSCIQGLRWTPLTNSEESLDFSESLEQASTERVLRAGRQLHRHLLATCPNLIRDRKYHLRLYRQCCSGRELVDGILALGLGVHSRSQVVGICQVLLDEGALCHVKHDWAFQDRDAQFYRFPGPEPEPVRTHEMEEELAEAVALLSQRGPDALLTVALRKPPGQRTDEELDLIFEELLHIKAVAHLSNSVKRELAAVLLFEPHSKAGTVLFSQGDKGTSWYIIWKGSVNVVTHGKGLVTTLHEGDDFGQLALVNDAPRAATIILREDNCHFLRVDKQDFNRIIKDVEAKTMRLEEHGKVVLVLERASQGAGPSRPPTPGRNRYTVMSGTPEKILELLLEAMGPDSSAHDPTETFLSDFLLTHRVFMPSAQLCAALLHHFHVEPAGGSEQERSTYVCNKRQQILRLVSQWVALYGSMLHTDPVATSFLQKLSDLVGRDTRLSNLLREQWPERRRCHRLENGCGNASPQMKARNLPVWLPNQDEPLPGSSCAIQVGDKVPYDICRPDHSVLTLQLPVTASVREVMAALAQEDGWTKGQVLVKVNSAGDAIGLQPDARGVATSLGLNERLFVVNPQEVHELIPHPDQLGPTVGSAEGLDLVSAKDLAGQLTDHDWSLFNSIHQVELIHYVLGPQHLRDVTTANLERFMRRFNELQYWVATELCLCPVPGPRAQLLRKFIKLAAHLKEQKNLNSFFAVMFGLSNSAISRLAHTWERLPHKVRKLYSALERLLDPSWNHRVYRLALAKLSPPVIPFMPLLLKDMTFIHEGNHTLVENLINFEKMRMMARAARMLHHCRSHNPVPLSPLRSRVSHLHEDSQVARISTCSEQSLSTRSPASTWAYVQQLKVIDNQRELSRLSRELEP
Assay [11] has as its target Rap guanine nucleotide exchange factor 4 (Homo sapiens) (UniProt Q8WZA2). Description: Confirmatory qHTS for antagonist of cAMP-regulated guanine nucleotide exchange factor 4 (EPAC2) (AID 1645885). Further: on the % scale 0 is the no-effect control and ±100 the full control effect; nearly all actives have a fitted effect of over 25% in size.
The target in assay [12] is N-terminal Xaa-Pro-Lys N-methyltransferase 1 (Homo sapiens) (UniProt Q9BV86). Description: Confirmatory qHTS for Inhibitors of N-terminal methyltransferase 1 (NTMT1): MTaseGlo Assay (AID 1645874). Further: potency means the concentration at half of the fitted maximal effect; nearly all actives have a fitted effect of over 65% in size. The method, boiled down: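 qHTS format: NTMT1 125 nM, SAM 100 uM, peptide SPKRIA 1 uM final; 15 min compound preincubation, 30 min reaction at room temperature. MTase-Glo luminescence.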
N-terminal Xaa-Pro-Lys N-methyltransferase 1 (Homo sapiens), sequence (Q9BV86 whole entry, looked up): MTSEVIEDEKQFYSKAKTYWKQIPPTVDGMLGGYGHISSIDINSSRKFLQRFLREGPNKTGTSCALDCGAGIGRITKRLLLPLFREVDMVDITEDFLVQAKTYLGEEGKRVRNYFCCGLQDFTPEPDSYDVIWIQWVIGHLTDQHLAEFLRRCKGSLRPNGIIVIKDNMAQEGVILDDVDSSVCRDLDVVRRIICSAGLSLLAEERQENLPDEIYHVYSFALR

Cytochrome P450 2C9 (Homo sapiens), sequence (P11712 whole entry, looked up): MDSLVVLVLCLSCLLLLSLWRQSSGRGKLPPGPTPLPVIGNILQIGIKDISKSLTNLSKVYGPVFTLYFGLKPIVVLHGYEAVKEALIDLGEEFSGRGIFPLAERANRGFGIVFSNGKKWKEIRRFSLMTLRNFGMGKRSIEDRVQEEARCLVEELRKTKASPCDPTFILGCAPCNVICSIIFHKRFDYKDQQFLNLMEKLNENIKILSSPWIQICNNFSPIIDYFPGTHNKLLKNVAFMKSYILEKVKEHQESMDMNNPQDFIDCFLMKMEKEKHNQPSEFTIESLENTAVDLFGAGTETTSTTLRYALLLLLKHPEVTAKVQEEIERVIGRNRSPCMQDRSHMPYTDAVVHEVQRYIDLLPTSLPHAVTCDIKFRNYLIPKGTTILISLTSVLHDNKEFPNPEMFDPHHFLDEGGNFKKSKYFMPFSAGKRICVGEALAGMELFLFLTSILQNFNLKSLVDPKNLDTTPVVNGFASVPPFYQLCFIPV
Rap guanine nucleotide exchange factor 4 (Homo sapiens), sequence (Q8WZA2 whole entry, looked up): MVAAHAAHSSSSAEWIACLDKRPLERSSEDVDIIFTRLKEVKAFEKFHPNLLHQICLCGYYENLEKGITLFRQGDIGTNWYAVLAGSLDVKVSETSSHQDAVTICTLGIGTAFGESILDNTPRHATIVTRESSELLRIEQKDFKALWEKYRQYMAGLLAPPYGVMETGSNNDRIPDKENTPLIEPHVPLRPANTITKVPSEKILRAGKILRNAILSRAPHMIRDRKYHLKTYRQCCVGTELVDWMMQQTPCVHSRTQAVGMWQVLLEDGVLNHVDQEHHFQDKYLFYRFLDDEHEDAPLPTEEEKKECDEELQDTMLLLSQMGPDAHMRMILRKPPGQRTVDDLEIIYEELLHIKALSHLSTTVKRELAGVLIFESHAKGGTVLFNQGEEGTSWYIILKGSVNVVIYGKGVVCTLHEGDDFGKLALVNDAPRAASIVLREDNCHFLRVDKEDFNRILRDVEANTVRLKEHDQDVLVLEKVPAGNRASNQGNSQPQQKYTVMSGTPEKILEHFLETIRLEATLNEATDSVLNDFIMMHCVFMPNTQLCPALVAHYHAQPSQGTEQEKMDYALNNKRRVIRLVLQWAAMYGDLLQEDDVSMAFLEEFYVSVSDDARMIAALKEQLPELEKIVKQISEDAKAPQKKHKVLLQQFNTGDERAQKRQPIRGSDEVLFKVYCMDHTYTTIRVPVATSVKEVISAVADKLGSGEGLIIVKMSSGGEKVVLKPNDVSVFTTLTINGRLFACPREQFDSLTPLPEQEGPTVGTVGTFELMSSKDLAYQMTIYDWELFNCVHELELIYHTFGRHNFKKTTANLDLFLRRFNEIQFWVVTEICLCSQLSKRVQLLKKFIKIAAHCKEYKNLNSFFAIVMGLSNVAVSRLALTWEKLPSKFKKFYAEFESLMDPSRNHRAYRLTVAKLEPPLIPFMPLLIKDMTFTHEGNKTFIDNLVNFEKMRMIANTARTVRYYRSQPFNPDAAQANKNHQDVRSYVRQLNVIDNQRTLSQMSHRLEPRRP

Consider `CC[C@H]1C[C@@H]2C[C@H]3c4[nH]c5ccc(OC)cc5c4CCN(C2)[C@@H]13`, for which the molecule was called inactive in assay [1]. The Potency in [2] is 0.278 µM (active). In assay [3], the Potency result was “inactive”.
Turning to `CC(C)NCC(O)c1ccc(N)c(C#N)c1` (stereo not given), the result in assay [4] and in [1] was inactive. Besides, the Potency entry in assay [5] and in assay [6] was “inactive” throughout.
Take `C=CC[C@]1(O)CC[C@H]2[C@@H]3CCC4=CC(=O)CCC4=C3C=C[C@@]21C`: the result in assay [4] and in assay [1] was inactive. For the same molecule, the values for the Potency in assay [3], in assay [7] and in [6] were 11 µM (active), 15.2 µM (active) and 23.7 µM (active), respectively. Further, the Potency result in assay [8] was “inactive”.
Consider `CC1COC2(c3ccccc3Cl)c3cc(Cl)ccc3NC(=O)CN12` (stereo not given), for which, in assay [4], the result was inactive. The Potency in [2] was 11 µM (active); in assay [3], 24.5 µM (active). Further, the Potency entry in assay [8] and in assay [9] was “inactive” throughout.
As for `CC1N=C(N)OC1c1ccccc1` (stereo not given), the molecule was called inactive in [1]. Also, in assay [2], the Potency was 4.92 µM (active). Moreover, the Potency entry in assay [3] is “inactive”.
`C[C@H](N)[C@H](O)c1ccc(O)c(O)c1`: the outcome in assay [4], in [1] and in assay [10] was inactive. Also, the Potency result in [3], in assay [8], in assay [5], in assay [6] and in assay [11] was “inactive” in each case. In addition, the activity change, negative = inhibition in [9] was -20.4%.
As to `O=C1CN2CCOC2(c2ccccc2Cl)c2cc(Cl)ccc2N1` (stereo not given), the outcome in assay [4] was inactive. The Potency entry in [3], in [8], in assay [5] and in assay [6] was “inactive” each time. For the same molecule, the activity change, negative = inhibition in [9] is -6.92%.
Take `COP(=O)(OC)C(O)C(Cl)(Cl)Cl` (stereo not given): the result in assay [4] and in assay [1] was inactive. The Potency result in assay [8], in assay [5] and in assay [6] was “inactive” each time. The activity change, negative = inhibition in [9] is -13.6%.
On to `CCC(OC(C)=O)C(CC(C)NC)(c1ccccc1)c1ccccc1` (stereo not given), for which, in assay [4], the result was inactive. In addition, the Potency in assay [2] is 18 µM (active); in assay [5] it was 24.6 µM (active); in [6] it was 19.5 µM (active).
`C[C@@H]1CC[C@H]2[C@@H](C)C(=O)O[C@@H]3O[C@@]4(C)CC[C@@H]1[C@]32OO4`: the outcome in assay [4] and in assay [1] was inactive. In addition, the Potency entry in assay [8] is “inactive”. Besides, the activity change, negative = inhibition in assay [9] was -32%. In addition, the Potency in [6] was 5.25 µM (active).
Consider `CCC(=O)O[C@H]1CC[C@H]2[C@@H]3CCC4=CC(=O)CC[C@]4(C)[C@H]3CC[C@]12C`, for which the outcome in assay [4] was inactive. The Potency is 16.9 µM (active) in assay [2]; 24.5 µM (active) and 10.7 µM (active) in assay [3]; 23.7 µM (active) in assay [5]. The Potency result in assay [9] was “inactive”.
As for `CN1CCc2cc(Cl)c(O)cc2[C@H]2c3ccccc3CC[C@@H]21`, the call in assay [1] was inactive. Also, the Potency in [2] is 0.001 µM (active). In assay [3], the Potency result was “inactive”.
Consider `CC[C@]1(O)CC[C@H]2[C@@H]3CCC4=CCCC[C@@H]4[C@H]3CC[C@@]21C`, for which the outcome in assay [4] was inactive. Moreover, the Potency in [2] was 17.4 µM (active); in [12] it was 14.1 µM (active); in assay [5] it was 9.44 µM (active); in [6], 7.5 µM (active). Further, in assay [3], the Potency result is “inactive”.
On to `COc1cc(CC(C)N)c(OC)cc1Br` (stereo not given), for which, in assay [4], the outcome was inactive. Further, the Potency was 29.2 µM (active) in assay [2], 10.1 µM (active) in assay [5] and 8.96 µM (active) in [6]. Moreover, the Potency entry in assay [3] is “inactive”.
Consider `O=C(O)CCCCCCNC1c2ccccc2CCc2ccccc21`, for which the outcome in [4] and in [1] was inactive. The Potency entry in assay [3], in [5] and in assay [6] was “inactive” throughout.
